Screening results (PubChem)
Caspase-1 inhib: qHTS Assay for Allosteric/Competitive Inhibitors of Caspase-1; P29466; Caspase-1 enzyme, Ac-WEHD-AFC fluorogenic rate; Potency, µM (titrated, usually from 57.5 µM), hits mostly inhibitors; hit rate 0.03% among 75,000
Target sequence (P29466 120-297 limits assumed): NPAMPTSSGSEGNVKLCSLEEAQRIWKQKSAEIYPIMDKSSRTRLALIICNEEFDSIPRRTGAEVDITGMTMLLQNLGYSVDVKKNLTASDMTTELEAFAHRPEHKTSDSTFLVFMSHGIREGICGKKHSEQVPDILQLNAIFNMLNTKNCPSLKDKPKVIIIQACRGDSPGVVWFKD
Target sequence (P29466 317-404 limits assumed): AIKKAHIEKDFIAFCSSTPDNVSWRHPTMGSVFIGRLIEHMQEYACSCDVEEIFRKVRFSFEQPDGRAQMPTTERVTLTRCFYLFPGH
15-hLO inh: qHTS Assay for Inhibitors of 15-hLO (15-human lipoxygenase); Polyunsaturated fatty acid lipoxygenase ALOX15 (Homo sapiens), P16050; purified 15hLO-1, xylenol orange hydroperoxide absorbance; Potency, µM (top dose mostly 57.1 µM), most hits filed as inhibitors; hit rate 1.4% among 74,000; further: nearly all actives have a fitted effect of over 55% in size
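Hydroperoxide formed from arachidonic acid (50 uM) by purified human 15hLO-1 (40 nM) oxidizes ferrous iron, and the ferric-xylenol orange complex is read at 573 versus 405 nm. Compounds were preincubated 15 min; reaction ran 6 min at room temperature.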
Caspase-7 inhib: qHTS Assay for Allosteric/Competitive Inhibitors of Caspase-7. hit rate 0.02% among 75,000. AID 889, 2007. recombinant caspase-7, Ac-DEVD-AFC fluorescence rate. Potency, µM (titrated, usually from 57.5 µM), usual class: inhibitors; active means well fitted inhibition curve with a large enough effect in the main read-out, with a control signal flat, not every such curve was filed as active; inconclusive means small, poorly fitted or top-dose-only effect, or a change in a side signal
Target sequence (P55210 24-198 limits assumed): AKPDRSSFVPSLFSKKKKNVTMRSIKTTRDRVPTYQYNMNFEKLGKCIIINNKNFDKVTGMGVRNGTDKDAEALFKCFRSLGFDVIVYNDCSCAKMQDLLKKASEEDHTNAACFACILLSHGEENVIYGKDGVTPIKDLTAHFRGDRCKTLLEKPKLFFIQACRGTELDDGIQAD
Target sequence (P55210 207-303 limits assumed): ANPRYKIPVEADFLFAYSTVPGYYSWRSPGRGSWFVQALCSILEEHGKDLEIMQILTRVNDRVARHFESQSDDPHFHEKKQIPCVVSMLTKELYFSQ
Tau filament bind: qHTS Assay for Tau Filament Binding; Microtubule-associated protein tau (Homo sapiens), P10636; recombinant tau filaments, thioflavin S fluorescence, 15 h; filaments grown with octadecylsulfate alongside compound; Potency, µM (titrated, usually from 57.1 µM); hit rate 2% among 71,000; AID 596, 2007;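 further: actives lower thioflavin S fluorescence by blocking filaments or displacing dye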
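Assay mix: 1 uM His-tagged tau, 30 uM sodium octadecylsulfate, thioflavine S dye in HEPES/NaCl/DTT buffer. Compound is added prior to the inducer. Fluorescence after 15 h at 37 C.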
ERK AVP inh: qHTS Assay for Inhibitors of the ERK Signaling Pathway using a Homogeneous Screening Assay; HEK293-V1b, vasopressin-stimulated pERK AlphaScreen; Potency, µM (top dose mostly 57.5 µM), hits mostly inhibitors; hit rate 0.99% among 72,000; AID 995, 2007; further: nearly all actives have a fitted effect of over 55% in size
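Overnight-seeded V1b-HEK293 cells in 1% FBS got compound, then vasopressin (25 nM final, 5 min, 37C), then lysis buffer. AlphaScreen detection of phospho-ERK; activity normalized to basal and full-stimulation controls.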
Numbers stand for hits; - = inactive; ? = inconclusive; . = no result given; ! = repeats disagree; [ ] = remark or other dose. Hits are enriched below; roughly 3.9% of the tested compounds scored in any of these assays. Unless noted, the call rests on the fitted dose curve; in most records, active means well fitted curve in the direction sought with a large enough effect; inconclusive means small, poorly fitted or top-dose-only effect, or another doubt; inactive means no such curve, though single readings can be large; an effect the other way counts as inactive or inconclusive.

SMILES | Caspase-1 inhib | 15-hLO inh | Caspase-7 inhib | Tau filament bind | ERK AVP inh
COc1ccc(-c2nc(CS(=O)(=O)CC(=O)NCCc3cc(OC)ccc3OC)c(C)o2)cc1 | - | - | - | - | -
COc1ccc(OC)c(CCNC(=O)Cn2sc3nc(C)cc(C)c3c2=O)c1 | - | ? | - | - | 16µM
CCn1c(=O)[nH]c2cc(C(=O)N3CCN(c4ccccc4)CC3)ccc2c1=O | - | - | - | - | -
COc1ccc(C(=O)c2cn[nH]c2-c2cc(Cl)ccc2O)cc1 | - | 20µM | - | - | 40µM
Cc1nc(N2CCOCC2)c2nc(-c3ccccc3)n(CCN3CCCCC3)c2n1 | - | - | - | - | -
CCC(c1nnnn1CC1CCCO1)N(CCN1CCOCC1)Cc1cc2cc(C)ccc2[nH]c1=O (configuration not stated) | ? | 3.16µM | - | - | -
NC1=N[C@H](c2ccc(Cl)cc2)N(c2ccc(S(N)(=O)=O)cc2)C(N)=N1 | -[11.5 µM] | -[11.4 µM] | -[11.5 µM] | -[11.4 µM] | -[11.5 µM]
Cc1ccc(S(=O)(=O)N2CCCC2C(=O)Nc2nc3ccccc3s2)cc1 (configuration not stated) | - | ? | - | - | -
O=c1c2cc(Cl)ccc2oc2nc3n(c(=O)c12)CCCS3 | - | - | - | 12.6µM | -
CCOC(=O)CNC(=O)CSc1ncnc2c1cnn2-c1ccccc1 | - | - | - | - | -
COc1ccc(-c2coc3ccc(OC4OC(COC(C)=O)C(OC(C)=O)C(OC(C)=O)C4OC(C)=O)cc3c2=O)cc1 (configuration not stated) | - | - | - | . | -
Cc1nnc2ccc(N3CCN(C(=O)c4ccccc4)CC3)nn12 | - | - | - | - | -
CC(=O)Nc1nc2n(n1)C(c1ccccc1)C=C(c1ccccc1)N2 (configuration not stated) | . | 20µM | ? | - | -
Cc1ccc(C)c(-c2nc3ccc(N)cc3[nH]2)c1 | - | - | - | - | -
Cn1c(=O)c2c(nc(CN3CCN(Cc4ccccc4)CC3)n2Cc2ccccc2)n(C)c1=O | - | 20µM | - | ? | .
CCCCn1cnc2c(SC)ncnc21 | -[11.5 µM] | -[11.4 µM] | -[11.5 µM] | -[11.4 µM] | -[11.5 µM]
FC(F)(F)c1ccccc1-c1ccc2ncnc(NCc3cccs3)c2c1 | - | - | - | - | -
O=c1c(CCc2ccccc2)nc2cnc(N3CCOCC3)nc2n1Cc1ccc(F)cc1 | - | - | - | - | -
CC(=O)C1=C(O)C=C(c2ccco2)CC1c1ccco1 (configuration not stated) | - | ? | - | 20µM | -
CCOc1ccc2nc(NC(=O)Nc3cccs3)sc2c1 | - | ? | - | - | 31.6µM
S=C(c1ccc(-c2cccc(Cl)c2)o1)N1CCOCC1 | - | ? | - | 15.8µM | ?
CCN1C(=O)/C(=C/N(C)c2ccccc2)OC1=S | - | 7.9µM | - | - | -
COCc1cc(C)nc(SCC(=O)c2ccc(O)c(O)c2)c1C#N | - | 3.2µM | - | - | -
OC(CN(c1ccccc1)c1ccccc1)Cn1cnc2ccccc21 (configuration not stated) | - | - | - | 12.6µM | ?
CC(=O)C1=C(C)NC(SCC(=O)c2ccc(Cl)cc2)=C(C#N)C1c1ccco1 (configuration not stated) | . | 13µM | ? | - | -
SMILES | Caspase-1 inhib | 15-hLO inh | Caspase-7 inhib | Tau filament bind | ERK AVP inh
Cc1nc(NCc2ccccc2)c2nc(-c3ccccc3)n(CCN3CCCCC3)c2n1 | - | 20µM | - | - | -
CS(=O)(=O)N1CCC2(CCN(c3ccccn3)CC2)CC1 | - | - | - | - | -
Cn1c(=O)c2[nH]c(/N=N\N3CCN(CCO)CC3)nc2n(C)c1=O | -[11.5 µM] | -[11.4 µM] | -[11.5 µM] | -[11.4 µM] | -[11.5 µM]
COc1ccc(CNc2nc(-c3cccnc3)nc3ccccc23)c(OC)c1 | - | - | - | - | -
COc1cccc(N2C(=O)CC(Nc3ccc(N4CCOCC4)cc3)C2=O)c1 (configuration not stated) | - | 13µM | - | . | .
COc1cccc(N2CCN(C(=O)c3ccc4nc(N5CCCCC5)sc4c3)CC2)c1 | - | - | - | - | 25µM
CN(Cc1ccco1)c1nc(-c2ccc3c(c2)OCO3)nc2ccccc12 | - | - | - | - | -
CC(C)N(CCNC(=O)c1ccc(Cc2nc3ccccc3[nH]2)cc1)C(C)C | - | - | - | . | .
CCOC(=O)CNC(=O)CSc1ncnc2c1cnn2-c1ccc(C)cc1 | - | - | - | - | 7.94µM
O=C(NCCSc1c[nH]c2ccccc12)c1ccc(Br)o1 | - | 25.1µM | - | - | .
Nc1cccc(C(=O)Nc2ccccc2Cl)c1 | - | - | - | - | -
N[C@@H](CSCc1ccc(I)cc1)C(=O)O | -[11.5 µM] | -[11.4 µM] | -[11.5 µM] | -[11.4 µM] | -[11.5 µM]
COc1ccccc1C[C@@H](Cc1nc2ccccc2[nH]1)c1nc2ccccc2[nH]1 | . | . | . | - | .
Cc1noc(NS(=O)(=O)c2ccc(NC(=O)COc3ccc(Cl)cc3Cl)cc2)c1C | - | ? | - | -[11.4 µM] | 2.51µM
COCCOC(=O)C(C#N)c1nc2ccccc2nc1N1CCN(Cc2ccccc2)CC1 (configuration not stated) | . | - | ? | ? | -
OC[C@H](CCc1c[nH]c2ccccc12)c1c[nH]c2ccccc12 | -[11.5 µM] | 3.2µM | -[11.5 µM] | -[11.4 µM] | -[11.5 µM]
Cc1cc(C)c2cc(CN(CCN3CCCC3)C(=O)Nc3ccc(F)cc3)c(=O)[nH]c2c1 | - | - | - | - | -
CC1CCCCN1Cc1nc2c(c(=O)n(C)c(=O)n2C)n1Cc1c(F)cccc1Cl (configuration not stated) | . | 25µM | ? | - | .
C/C(N)=C(/C#N)C(=O)CSc1nnc(COc2ccccc2Cl)o1 | - | - | - | - | -
Cc1ccccc1C(=O)NCc1ccncc1 | - | - | - | - | 25µM
CCCCCCCCCCCCCCCCCC(=O)NC[C@@H](COP(=O)([O-])OCC[N+](C)(C)C)OCC | - | - | - | - | -
CC(C)c1ccccc1OCCCCCNCCO | - | - | - | 12.6µM | -
Cc1cc(C)cc(N(CC(=O)O)S(=O)(=O)c2cccnc2)c1 | - | - | - | - | .
O=c1c(O)cccc2cc(O)c(O)c(O)c12 | - | 3.98µM | - | . | ?
CCCNC(=O)OC[C@@H]1O[C@H](CCO/N=C(\C)CCN2CCc3nc(CC)c(CC)cc3C2)C=C[C@@H]1Oc1ccc(OC)cc1 | -[11.5 µM] | -[11.4 µM] | -[11.5 µM] | . | -[11.5 µM]
O=C(O)CCc1ccc(-c2ccc(Br)cc2)n1Cc1ccco1 | - | 15.8µM | - | ? | -
Cc1ccc2c(c1)NC(=O)C(CC(=O)NCCCN1CCCC1)O2 (configuration not stated) | - | - | - | - | -
CC1CCCN(c2ccc(C(=O)NCc3cccs3)cn2)C1 (configuration not stated) | - | - | - | - | 16µM
CCn1c(C)nc2cc(S(=O)(=O)N3CCCCC3)ccc21 | - | - | - | - | -
